The list is not random: actives were taken first. Their share in the collection is about 0.5%.
C-LANA FP: KSHV C-LANA DNA binding inhibition. MBP-C-LANA/FAM-LBS DNA binding, fluorescence polarization. inhibition, % at 9 µM. hit rate 0.078% among 340,000;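 active = highest replicate inhibition at or above 60% at 9 µM, even if other replicates fall short; inactive = all replicates below 60% inhibition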;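 also: 0% = neutral control wells and 100% = 4 µM acridine orange control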
Cardiac RTF inh: cardiac RTF calcium desensitization. AID 493244. inhibition, % at 7.15 µM. IANBD-labeled cardiac RTF, Ca2+ fluorescence. P19429+P45379. hit rate 0.12% among 340,000;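 active = inhibition above the mean inhibition of all tested compounds plus 3 SD, cut at about 17% in these data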;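 also: assay run at fixed EC70 calcium of 1.6 mM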
RTF Ca sens act: increases calcium sensitivity of human cardiac regulated thin filaments | IANBD-labeled TnC RTF fluorescence at EC20 calcium; 0% EC20 calcium, 100% full calcium | hit rate 0.24% among 340,000 | AID 493008 | activation, % at 7.2 µM | P19429+P45379;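 active = activation above the mean over all tested compounds plus 3 SD, cut at about 30% in these data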;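 also: rise in fluorescence read as greater calcium sensitivity of cardiac thin filaments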
Keap1 Nrf2 FP: inhibitors of human Keap1-Nrf2 protein-protein interaction | hit rate 0.15% among 340,000 | Keap1 Kelch-Nrf2 peptide fluorescence polarization, 1536-well | inhibition, % at 9.4 µM; in the data active = inhibition above about 12%;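 also: human Keap1 Kelch domain with fluorescein labeled Nrf2 9mer peptide probe; 0% = neutral control wells and 100% = peptide positive control; higher means more block of Keap1 binding to Nrf2 peptide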
Target sequence (Q14145 whole entry, looked up, the tested form may be a part): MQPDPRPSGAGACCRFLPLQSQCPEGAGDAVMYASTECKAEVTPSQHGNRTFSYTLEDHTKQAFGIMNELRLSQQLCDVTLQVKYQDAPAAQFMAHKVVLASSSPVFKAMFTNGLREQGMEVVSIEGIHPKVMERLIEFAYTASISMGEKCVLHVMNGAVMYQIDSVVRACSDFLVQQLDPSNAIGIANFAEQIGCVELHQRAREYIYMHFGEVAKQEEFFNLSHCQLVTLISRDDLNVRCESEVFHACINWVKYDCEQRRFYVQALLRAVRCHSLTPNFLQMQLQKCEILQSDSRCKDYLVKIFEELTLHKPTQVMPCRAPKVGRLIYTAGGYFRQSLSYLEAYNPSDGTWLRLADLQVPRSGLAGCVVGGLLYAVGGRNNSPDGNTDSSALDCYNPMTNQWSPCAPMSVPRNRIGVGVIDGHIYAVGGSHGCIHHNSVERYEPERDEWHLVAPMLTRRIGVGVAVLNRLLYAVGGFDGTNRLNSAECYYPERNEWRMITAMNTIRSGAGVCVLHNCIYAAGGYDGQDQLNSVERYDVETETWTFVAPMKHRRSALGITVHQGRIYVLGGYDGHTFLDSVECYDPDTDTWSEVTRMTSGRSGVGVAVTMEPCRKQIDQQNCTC
* = called active by the depositor; i = inactive; nt = no result given; + = active, no number.

SMILES	C-LANA FP	Cardiac RTF inh	RTF Ca sens act	Keap1 Nrf2 FP
COc1ccccc1C(=O)Nc1ccc2c(c1)nc1n2CCN(C2CCCCC2)C1	-1	6	4	-4
O=C(NCc1ccc(F)cc1)c1cccc2c1C(=O)c1ccc(N3CCC(Cc4ccccc4)CC3)cc1S2(=O)=O	28	-441	232*	0
COc1ccc(N=C2NC(=O)S/C2=C\c2ccc(N(C)C)cc2)cc1	3	-114	174*	-5
Cc1ccc(NC(=O)c2ccc(OCc3c(C)noc3C)cc2)cc1C	1	1	-3	2
CCC(C(=O)OCC(=O)NC(=O)c1ccccc1OC)c1ccccc1 (stereo unspecified)	-1	0	-7	-1
CCn1c(O)c(/C=N/NC(=O)c2ccncc2)c(=O)n(CC)c1=S	-10	-88	97*	-159
CN(C)c1ccc(/C=C/c2nc3ccccc3c(=O)n2CCO)cc1	12	-135	38*	-57
CCN1CCN(c2c(/C=C3\SC(=S)N(Cc4ccco4)C3=O)c(C)c(C#N)c(=O)n2C)CC1	1	-85	62*	-26
CCOC(=O)/C(=N\Nc1ccccc1)P(=O)(c1ccccc1)c1ccccc1	-1	2	2	-5
COc1ccc(CCNC(=O)C(=O)NCC2OCCN2S(=O)(=O)c2cccs2)cc1 (stereo unspecified)	-1	-9	-7	-4
O=C(O)CCCN1C(=O)/C(=C/c2cn(-c3ccccc3)nc2-c2cccs2)SC1=S	15	-34	31*	-8
N#CC1=C(N)SC(N)=C(C#N)C1c1ccc([N+](=O)[O-])cc1	-1	-23	10	-11
CCN1CCN(c2nc(-c3ccccc3)c3ccccc3n2)CC1	2	-16	-4	-3
CN1CCN(C2=CC3=CC(=C(C#N)C#N)CCC3CC2)CC1 (stereo unspecified)	-71	i	+	-465
Cc1ccc(S(=O)(=O)N2CCC[C@H]2C(=O)OC(C)C(=O)Nc2ncc(Cl)cc2Cl)cc1 (stereo partly specified)	-1	-3	-7	-1
CCCCN1C(=O)/C(=C/C=C2\Oc3ccccc3N2CC)SC1=S	1	-241	186*	-8
Cc1ccc(N=Cc2sc(O)c3ccccc23)c(C)c1	0	-15	49*	-7
CCN1CCN(Cc2c(O)ccc3c2O/C(=C\c2ccccc2)C3=O)CC1	17	-49	26	-12
CCCN1C(=O)/C(=C/C=C2\N(CC)c3ccccc3C2(C)C)SC1=S	-1	-69	52*	-46
CCOc1ccc(-c2c(C(=O)N/N=C/c3cccnc3)nnn2-c2nonc2N)cc1	-1	-11	2	0
C[C@@H]1CN([C@@H](C)CO)C(=O)c2cc(NC(=O)C3CC3)ccc2O[C@@H]1CN(C)C(=O)NC1CCCCC1	2	-1	6	-3
CCCNC(=O)Cn1c(=O)/c(=C/c2ccc(-c3ccc([N+](=O)[O-])cc3)o2)s/c1=C\C(=O)C(C)(C)C	1	-75	52*	-8
CCOC(=O)C1=C(CSc2nc3c(cc2C#N)CN(C)CC3)OC(N)=C(C#N)C1c1ccc(Cl)cc1 (stereo unspecified)	3	-13	5	-6
CCn1c(=O)c(C(=O)CN2CCCc3ccccc32)c(N)n(Cc2ccccc2)c1=O	1	-67	31*	-5
CC1CCc2c(cnc3ncnn23)C1 (stereo unspecified)	-1	-7	-4	1
SMILES	C-LANA FP	Cardiac RTF inh	RTF Ca sens act	Keap1 Nrf2 FP
O=C1/C(=C/C=C/c2ccccc2)Oc2c1ccc(O)c2CN1CCN(CCO)CC1	4	-56	43*	-33
COc1ccc(N)c2c1C(=O)c1ccccc1C2=O	-3	4	-10	2
N#CC1=C(N)Oc2cc(N)ccc2C1c1cccnc1 (stereo unspecified)	0	-7	7	-10
COC(=O)c1csc2c(C(F)(F)F)cc(N3CCN(C(=O)Nc4ccccc4)CC3)nc12	0	-9	13	-4
NC(=O)c1cc[n+](CC2=C(C(=O)O)N3C(=O)[C@@H](NC(=O)C(c4ccccc4)S(=O)(=O)[O-])[C@H]3SC2)cc1 (stereo partly specified)	102*	8	-9	23*
O=C1S/C(=C\c2ccc(N3CCOCC3)o2)C(=O)N1Cc1ccc(F)cc1	1	-40	50*	-60
CCN(CC)c1ccc2c(c1)OC(N)=C(C#N)C2c1cccnc1 (stereo unspecified)	2	-197	157*	-76
CNc1c2cccc(C)c2nc2c(C(=O)NCCN(C)C)cccc12	61*	-17	19	0
CN1/C(=C\C=C2/SC(=S)N(CC(=O)O)C2=O)C(C)(C)c2ccccc21	-95	i	773*	-400
CCOc1ccc(S(=O)(=O)Nc2cc(NS(=O)(=O)c3ccc(OCC)cc3)cc(C(=O)O)c2)cc1	4	-1	-3	22*
CCOc1ccc2ccccc2c1/C=N/NC(=O)c1ccncc1	3	-2	10	0
CCOC(=O)CC(=O)CSc1nc(-c2ccc3c(c2)OCO3)cc(C(F)(F)F)c1C#N	7	-12	40*	1
C/C(=N\NC(=O)c1cc2c(s1)CCC(C)C2)c1ccc[nH]1 (stereo unspecified)	29	-29	37*	-145
O=C(NCCCO)c1ccc2nc(-c3ccco3)c(-c3ccco3)nc2c1	68*	10	0	-2
COCCN(C(=O)CSc1nnc(-c2cccs2)n1N)c1c(N)n(Cc2ccccc2)c(=O)[nH]c1=O	-1	9	-3	-5
COc1ccc(S(=O)(=O)CC(O)CN2CCCC2=O)cc1 (stereo unspecified)	-3	-2	1	-4
C#CCOC(=O)CCCC(=O)NCCCCCCCC	2	-12	4	4
Cc1cc(C=C2C(=O)c3ccccc3C2=O)c(C)n1-c1ccccc1	2	-15	45*	2
O=S(=O)(c1ccc(Cl)cc1)N1CCN(CCc2ccncc2)CC1	1	-17	0	-3
CC1CCN(c2ccc3c(c2)S(=O)(=O)c2cccc(C(=O)NC4CCCCC4)c2C3=O)CC1	2	-15	33*	-9
Nc1ccc(C(=O)Nc2ccc3c(O)cc(S(=O)(=O)O)cc3c2)cc1	116*	-7	3	-15
NC(=S)N=Nc1c(O)[nH]c2ccc(F)cc12	0	-13	-2	-7
CN(C)c1ccc(N=Nc2ccc(S(N)(=O)=O)cc2)cc1	-2	-5	1	3
Cc1ccc(C2=N/C(=C\N3CCCCC3)C(=O)O2)cc1	0	-4	1	3
O=C(NC1CC1)c1cccc2c1C(=O)c1ccc(N3CCC(Cc4ccccc4)CC3)cc1S2(=O)=O	13	-148	99*	3
SMILES	C-LANA FP	Cardiac RTF inh	RTF Ca sens act	Keap1 Nrf2 FP
O=[N+]([O-])c1cccc(COc2ncnc3cc([N+](=O)[O-])ccc23)c1	0	-8	-3	0
CC(=O)c1cccc(NC(=O)COC(=O)CCC(=O)c2cccs2)c1	-1	-6	8	0
Cc1cc(NC(=O)C(C)SCC(=O)N(C)CC(=O)Nc2ccc(Br)cc2C)no1 (stereo unspecified)	2	-1	-5	1
N#CC1=C(N)SC(N)=C(C#N)C1c1cccc(Oc2ccccc2)c1	-1	-71	37*	-33
Cc1sc2ncn(CC(=O)NCC3COc4ccccc4O3)c(=O)c2c1S(=O)(=O)N1CCCCC1 (stereo unspecified)	0	-6	4	-3
CCN(CC)c1ccc2cc(C(=O)NCc3ccc(F)cc3)c(=N)oc2c1	-25	-82	267*	-241
COc1ccc(C2C(C(C)=O)=C(C)N=c3s/c(=C\c4cc(C)n(C)c4C)c(=O)n32)c(OC)c1 (stereo unspecified)	2	-120	110*	-17
